From publication PMC7862700, “An all-to-all approach to the identification of sequence-specific readers for epigenetic DNA modifications on cytosine” come the findings set out here.

Common to all, as to assay: DAPPL (digital affinity profiling via proximity ligation, sequencing); 10 mM Tris-HCl pH 7.5, 50 mM NaCl, 1 mM DTT, 4% glycerol, room temperature, 30 min; GST-TFs on glutathione beads, 16-mer random dsDNA library, 0.1% formaldehyde crosslink after washing; high values mean tight binding
For assay [1], the target named is T1, FLI1 (Homo sapiens, UniProt Q01543 1-452).
T1 sequence: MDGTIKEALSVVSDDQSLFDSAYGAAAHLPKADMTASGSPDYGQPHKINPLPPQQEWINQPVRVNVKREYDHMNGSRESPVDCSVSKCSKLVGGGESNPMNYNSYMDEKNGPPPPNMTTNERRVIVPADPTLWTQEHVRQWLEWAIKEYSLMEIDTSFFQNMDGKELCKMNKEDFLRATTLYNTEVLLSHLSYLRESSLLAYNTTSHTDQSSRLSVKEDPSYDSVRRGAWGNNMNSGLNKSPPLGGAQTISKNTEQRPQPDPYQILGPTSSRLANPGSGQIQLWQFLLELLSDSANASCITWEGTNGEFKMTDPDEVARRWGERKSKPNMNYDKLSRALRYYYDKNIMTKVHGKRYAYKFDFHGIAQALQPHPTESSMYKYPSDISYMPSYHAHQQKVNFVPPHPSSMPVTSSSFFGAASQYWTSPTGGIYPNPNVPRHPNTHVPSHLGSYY
The following applies: protein: recombinant; tags: N-terminal GST; dsDNA, one strand shown. Put shortly: (§1)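 Pools were built from human transcription factors expressed in yeast as GST fusions, captured on glutathione beads and DNA-barcoded, along with a tag-only sample. Incubation with 200 nmole of a 16-mer random double-stranded DNA library lasted 30 min at room temperature in Tris/NaCl/DTT/glycerol buffer, and was followed by washing, 0.1% formaldehyde crosslinking, proximity ligation, PCR amplification and Illumina NextSeq500 sequencing. Binding signal is the quotient of each hexamer's read frequency for a factor and its frequency for the tag-only sample.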

Assay [2] deals with T2, ELK1 (Homo sapiens, UniProt P19419 1-428).
T2 sequence: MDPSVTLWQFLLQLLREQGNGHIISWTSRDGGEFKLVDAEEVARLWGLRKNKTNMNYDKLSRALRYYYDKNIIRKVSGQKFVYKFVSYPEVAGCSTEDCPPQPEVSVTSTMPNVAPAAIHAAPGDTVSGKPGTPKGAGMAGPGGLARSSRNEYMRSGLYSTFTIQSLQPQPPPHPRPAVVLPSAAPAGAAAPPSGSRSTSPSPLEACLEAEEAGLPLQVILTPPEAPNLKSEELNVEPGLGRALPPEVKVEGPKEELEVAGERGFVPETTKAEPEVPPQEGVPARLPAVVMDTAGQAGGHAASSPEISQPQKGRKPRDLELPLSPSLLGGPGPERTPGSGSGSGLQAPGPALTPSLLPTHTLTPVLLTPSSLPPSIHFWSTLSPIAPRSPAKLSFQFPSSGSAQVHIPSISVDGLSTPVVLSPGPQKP
To be noted: protein: recombinant; tags: N-terminal GST; dsDNA, one strand shown. An outline of the steps: as §1

For assay [3], the target named is T3, GABPA (Homo sapiens, UniProt Q06546 1-454).
T3 sequence: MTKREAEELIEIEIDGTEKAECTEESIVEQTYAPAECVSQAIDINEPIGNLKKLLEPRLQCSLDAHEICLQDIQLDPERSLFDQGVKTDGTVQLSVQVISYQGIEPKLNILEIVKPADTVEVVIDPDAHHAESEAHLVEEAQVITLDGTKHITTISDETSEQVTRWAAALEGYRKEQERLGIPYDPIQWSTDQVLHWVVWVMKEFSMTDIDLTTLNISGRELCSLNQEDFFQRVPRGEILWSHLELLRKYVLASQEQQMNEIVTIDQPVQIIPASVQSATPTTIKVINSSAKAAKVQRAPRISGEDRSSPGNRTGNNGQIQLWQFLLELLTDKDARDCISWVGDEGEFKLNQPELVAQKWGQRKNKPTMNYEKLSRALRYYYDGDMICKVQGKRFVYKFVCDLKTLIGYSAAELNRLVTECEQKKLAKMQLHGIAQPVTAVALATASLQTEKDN
The following applies: protein: recombinant; tags: N-terminal GST; dsDNA, one strand shown. Put shortly: as §1

Assay [4] concerns the target T4, ERG (Homo sapiens, UniProt P11308 1-479).
T4 sequence: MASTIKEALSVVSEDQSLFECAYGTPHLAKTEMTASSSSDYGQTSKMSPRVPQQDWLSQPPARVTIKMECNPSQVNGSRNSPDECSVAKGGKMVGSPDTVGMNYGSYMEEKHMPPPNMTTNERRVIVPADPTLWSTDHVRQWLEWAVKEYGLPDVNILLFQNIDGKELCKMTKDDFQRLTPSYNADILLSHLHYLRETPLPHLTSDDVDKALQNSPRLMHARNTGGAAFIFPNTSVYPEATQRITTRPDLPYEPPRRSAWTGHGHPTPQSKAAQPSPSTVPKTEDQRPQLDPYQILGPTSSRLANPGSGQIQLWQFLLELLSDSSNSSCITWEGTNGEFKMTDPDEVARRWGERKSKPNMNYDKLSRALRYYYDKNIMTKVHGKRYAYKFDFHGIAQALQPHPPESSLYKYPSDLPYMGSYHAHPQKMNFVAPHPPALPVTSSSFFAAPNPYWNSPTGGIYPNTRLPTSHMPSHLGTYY
The following applies: protein: recombinant; tags: N-terminal GST; dsDNA, one strand shown. An outline of the steps:
as §1

In assay [5] the target is ELF1 (Homo sapiens, UniProt P32519 1-619). To be noted: protein: recombinant; tags: N-terminal GST; dsDNA, one strand shown. Put shortly:
as §1

In assay [6] the target is T5, EHF (Homo sapiens, UniProt Q9NZC4 1-300).
T5 sequence: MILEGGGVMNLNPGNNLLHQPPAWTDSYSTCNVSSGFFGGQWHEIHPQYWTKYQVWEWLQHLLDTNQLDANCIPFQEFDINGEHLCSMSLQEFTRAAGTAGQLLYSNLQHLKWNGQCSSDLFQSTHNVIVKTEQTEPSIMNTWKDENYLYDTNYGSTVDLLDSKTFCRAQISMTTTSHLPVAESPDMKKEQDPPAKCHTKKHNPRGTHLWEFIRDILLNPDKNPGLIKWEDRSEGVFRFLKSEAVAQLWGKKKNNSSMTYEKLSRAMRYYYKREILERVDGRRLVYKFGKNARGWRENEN
The following applies: protein: recombinant; tags: N-terminal GST; dsDNA, one strand shown. An outline of the steps:
as §1

Assay [7] concerns the target SPI1 (Homo sapiens, UniProt P17947 1-270). The following applies: protein: recombinant; tags: N-terminal GST; dsDNA, one strand shown. Put shortly: as §1
Assay [8] has as its target SPIB (Homo sapiens, UniProt Q01892 1-262). The following applies: protein: recombinant; tags: N-terminal GST; dsDNA, one strand shown. An outline of the steps:
as §1

Assay [9] addresses T6, ELK3 (Homo sapiens, UniProt P41970 1-407).
T6 sequence: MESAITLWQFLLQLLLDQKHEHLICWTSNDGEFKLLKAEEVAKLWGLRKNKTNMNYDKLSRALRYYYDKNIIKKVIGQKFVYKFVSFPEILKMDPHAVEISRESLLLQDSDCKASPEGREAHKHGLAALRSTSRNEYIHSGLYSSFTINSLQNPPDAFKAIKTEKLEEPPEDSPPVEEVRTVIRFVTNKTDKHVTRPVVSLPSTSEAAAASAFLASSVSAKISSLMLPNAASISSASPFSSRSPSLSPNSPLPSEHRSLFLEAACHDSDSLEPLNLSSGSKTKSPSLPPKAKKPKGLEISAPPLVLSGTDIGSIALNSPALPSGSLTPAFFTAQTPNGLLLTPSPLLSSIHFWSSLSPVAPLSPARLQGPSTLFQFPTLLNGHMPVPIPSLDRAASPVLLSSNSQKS
The following applies: protein: recombinant; tags: N-terminal GST; dsDNA, one strand shown. An outline of the steps:
as §1

Assay [10] has as its target T7, FEV (Homo sapiens, UniProt Q99581 1-238).
T7 sequence: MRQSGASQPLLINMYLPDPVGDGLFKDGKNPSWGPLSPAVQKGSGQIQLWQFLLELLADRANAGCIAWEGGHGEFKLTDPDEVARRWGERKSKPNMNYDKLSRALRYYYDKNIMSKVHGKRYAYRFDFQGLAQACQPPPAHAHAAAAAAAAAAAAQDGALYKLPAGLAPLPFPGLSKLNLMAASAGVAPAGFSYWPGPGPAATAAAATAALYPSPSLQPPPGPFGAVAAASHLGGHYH
To be noted: protein: recombinant; tags: N-terminal GST; dsDNA, one strand shown. An outline of the steps:
as §1

Assay [11] addresses ETV5 (Homo sapiens, UniProt P41161 1-510). To be noted: protein: recombinant; tags: N-terminal GST; dsDNA, one strand shown. Put shortly:
as §1

The target of assay [12] is HSF1 (Homo sapiens, UniProt Q00613 1-529). To be noted: protein: recombinant; tags: N-terminal GST; chain copies: 3; dsDNA, one strand shown. An outline of the steps: as §1
Chain of HSF1 (Q00613 whole entry): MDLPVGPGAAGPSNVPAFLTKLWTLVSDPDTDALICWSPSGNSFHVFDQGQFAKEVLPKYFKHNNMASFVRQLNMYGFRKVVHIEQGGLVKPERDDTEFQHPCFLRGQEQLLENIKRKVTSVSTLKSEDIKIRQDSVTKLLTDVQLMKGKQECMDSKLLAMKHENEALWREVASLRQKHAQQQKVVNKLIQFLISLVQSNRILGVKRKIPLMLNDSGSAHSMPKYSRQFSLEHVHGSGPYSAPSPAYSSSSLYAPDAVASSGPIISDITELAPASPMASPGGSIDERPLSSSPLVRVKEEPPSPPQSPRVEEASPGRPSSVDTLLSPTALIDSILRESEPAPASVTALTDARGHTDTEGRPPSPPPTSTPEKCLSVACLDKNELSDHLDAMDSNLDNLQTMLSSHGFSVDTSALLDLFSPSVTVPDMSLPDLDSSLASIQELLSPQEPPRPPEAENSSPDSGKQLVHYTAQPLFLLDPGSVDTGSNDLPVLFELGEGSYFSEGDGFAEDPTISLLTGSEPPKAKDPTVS
Assay [13] has as its target T8, SPIC (Homo sapiens, UniProt Q8N5J4 1-248).
T8 sequence: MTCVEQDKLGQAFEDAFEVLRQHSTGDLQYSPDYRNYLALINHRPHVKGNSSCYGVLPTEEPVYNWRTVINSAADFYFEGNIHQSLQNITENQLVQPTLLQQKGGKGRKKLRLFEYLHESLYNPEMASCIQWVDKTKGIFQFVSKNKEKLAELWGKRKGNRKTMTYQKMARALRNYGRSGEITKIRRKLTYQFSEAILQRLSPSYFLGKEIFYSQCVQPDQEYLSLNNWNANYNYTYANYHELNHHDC
To be noted: protein: recombinant; tags: N-terminal GST; dsDNA, one strand shown. Put shortly: as §1

The target of assay [14] is ELF4 (Homo sapiens, UniProt Q99607 1-663). The following applies: protein: recombinant; tags: N-terminal GST; dsDNA, one strand shown. An outline of the steps:
as §1

For assay [15], the target named is T9, ELK4 (Homo sapiens, UniProt P28324-2 1-405).
T9 sequence: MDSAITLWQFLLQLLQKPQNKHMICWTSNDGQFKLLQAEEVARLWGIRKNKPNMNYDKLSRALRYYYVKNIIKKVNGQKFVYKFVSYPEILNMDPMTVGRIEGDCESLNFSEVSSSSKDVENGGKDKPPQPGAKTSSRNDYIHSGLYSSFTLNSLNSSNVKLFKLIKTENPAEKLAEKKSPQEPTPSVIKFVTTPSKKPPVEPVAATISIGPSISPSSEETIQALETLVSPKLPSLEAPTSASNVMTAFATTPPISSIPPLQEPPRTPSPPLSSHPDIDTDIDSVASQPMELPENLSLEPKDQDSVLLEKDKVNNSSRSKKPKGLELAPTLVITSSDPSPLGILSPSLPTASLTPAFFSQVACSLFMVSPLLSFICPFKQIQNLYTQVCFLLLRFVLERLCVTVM
To be noted: protein: recombinant; tags: N-terminal GST; dsDNA, one strand shown. An outline of the steps: as §1

Assay [16] addresses T10, ETV2 (Homo sapiens, UniProt O00321 1-342).
T10 sequence: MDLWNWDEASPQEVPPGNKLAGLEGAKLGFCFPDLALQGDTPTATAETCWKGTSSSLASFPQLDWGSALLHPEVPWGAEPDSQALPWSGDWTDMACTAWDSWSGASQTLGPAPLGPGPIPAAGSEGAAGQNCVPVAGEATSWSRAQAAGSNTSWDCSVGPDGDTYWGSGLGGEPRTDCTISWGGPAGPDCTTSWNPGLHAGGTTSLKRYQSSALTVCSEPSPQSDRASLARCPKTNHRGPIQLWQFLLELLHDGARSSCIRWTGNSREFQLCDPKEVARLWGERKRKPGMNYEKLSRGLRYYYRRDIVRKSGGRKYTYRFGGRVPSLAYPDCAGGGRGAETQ
To be noted: protein: recombinant; tags: N-terminal GST; dsDNA, one strand shown. An outline of the steps: as §1

The target in assay [17] is T11, ELF3 (Homo sapiens, UniProt P78545 1-371).
T11 sequence: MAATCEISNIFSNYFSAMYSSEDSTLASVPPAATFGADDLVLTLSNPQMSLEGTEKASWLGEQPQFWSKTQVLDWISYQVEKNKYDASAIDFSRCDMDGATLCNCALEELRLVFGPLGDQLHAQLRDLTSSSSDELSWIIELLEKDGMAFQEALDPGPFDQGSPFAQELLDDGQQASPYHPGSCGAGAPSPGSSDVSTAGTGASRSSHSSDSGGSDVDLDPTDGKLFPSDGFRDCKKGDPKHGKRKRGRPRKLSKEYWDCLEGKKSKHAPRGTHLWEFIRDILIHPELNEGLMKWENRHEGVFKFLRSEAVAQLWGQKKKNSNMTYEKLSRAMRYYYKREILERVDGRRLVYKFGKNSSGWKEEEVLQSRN
The following applies: protein: recombinant; tags: N-terminal GST; dsDNA, one strand shown. Put shortly: as §1

For assay [18], the target named is CRX (Homo sapiens, UniProt O43186 1-299). To be noted: protein: recombinant; tags: N-terminal GST; dsDNA, one strand shown. An outline of the steps:
as §1

For assay [19], the target named is ETV1 (Homo sapiens, UniProt P50549 1-477). The following applies: protein: recombinant; tags: N-terminal GST; dsDNA, one strand shown. Put shortly: as §1
Chain of ETV1 (P50549 whole entry): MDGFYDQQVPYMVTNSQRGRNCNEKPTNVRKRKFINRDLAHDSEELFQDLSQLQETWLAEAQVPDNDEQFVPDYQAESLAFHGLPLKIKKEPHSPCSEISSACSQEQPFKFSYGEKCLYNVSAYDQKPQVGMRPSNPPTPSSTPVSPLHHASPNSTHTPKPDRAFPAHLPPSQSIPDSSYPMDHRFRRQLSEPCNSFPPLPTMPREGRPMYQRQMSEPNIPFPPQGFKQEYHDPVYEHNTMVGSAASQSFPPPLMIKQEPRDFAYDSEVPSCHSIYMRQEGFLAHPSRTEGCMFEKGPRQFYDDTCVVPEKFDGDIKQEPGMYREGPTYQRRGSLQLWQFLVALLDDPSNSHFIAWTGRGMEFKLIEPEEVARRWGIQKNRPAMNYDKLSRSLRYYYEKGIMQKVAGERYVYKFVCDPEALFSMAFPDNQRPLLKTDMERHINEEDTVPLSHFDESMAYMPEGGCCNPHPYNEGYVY

Chain of ETV5 (P41161 whole entry): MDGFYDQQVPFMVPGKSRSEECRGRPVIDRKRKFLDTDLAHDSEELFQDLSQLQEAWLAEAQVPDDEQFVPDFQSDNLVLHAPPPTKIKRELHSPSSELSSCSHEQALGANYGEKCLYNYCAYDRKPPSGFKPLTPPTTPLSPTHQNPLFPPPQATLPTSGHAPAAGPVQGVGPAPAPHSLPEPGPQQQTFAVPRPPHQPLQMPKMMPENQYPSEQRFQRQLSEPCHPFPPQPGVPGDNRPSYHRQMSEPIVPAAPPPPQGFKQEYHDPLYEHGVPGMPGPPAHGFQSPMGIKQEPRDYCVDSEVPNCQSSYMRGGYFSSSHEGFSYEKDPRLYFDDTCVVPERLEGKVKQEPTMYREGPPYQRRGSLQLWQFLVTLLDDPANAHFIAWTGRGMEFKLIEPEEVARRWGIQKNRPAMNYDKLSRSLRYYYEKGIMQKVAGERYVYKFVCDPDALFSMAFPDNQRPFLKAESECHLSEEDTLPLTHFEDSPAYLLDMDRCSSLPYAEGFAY
Chain of ELF1 (P32519 whole entry): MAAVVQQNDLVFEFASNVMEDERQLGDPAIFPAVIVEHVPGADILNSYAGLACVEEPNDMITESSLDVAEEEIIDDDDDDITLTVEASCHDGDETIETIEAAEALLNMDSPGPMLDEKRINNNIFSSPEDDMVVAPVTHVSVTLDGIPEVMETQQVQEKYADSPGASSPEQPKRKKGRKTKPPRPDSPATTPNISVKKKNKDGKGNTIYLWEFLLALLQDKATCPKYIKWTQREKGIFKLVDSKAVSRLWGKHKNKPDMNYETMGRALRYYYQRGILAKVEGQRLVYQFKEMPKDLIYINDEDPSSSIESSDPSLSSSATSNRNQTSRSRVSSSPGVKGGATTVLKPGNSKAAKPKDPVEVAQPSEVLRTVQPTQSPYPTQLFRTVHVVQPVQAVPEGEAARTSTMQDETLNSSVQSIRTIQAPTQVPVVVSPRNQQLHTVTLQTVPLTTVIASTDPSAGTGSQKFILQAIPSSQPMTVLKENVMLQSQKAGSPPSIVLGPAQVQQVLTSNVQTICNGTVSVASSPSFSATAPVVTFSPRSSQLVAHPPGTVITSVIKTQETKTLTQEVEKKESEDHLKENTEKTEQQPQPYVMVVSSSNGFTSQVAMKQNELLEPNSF
Chain of SPIB (Q01892 whole entry): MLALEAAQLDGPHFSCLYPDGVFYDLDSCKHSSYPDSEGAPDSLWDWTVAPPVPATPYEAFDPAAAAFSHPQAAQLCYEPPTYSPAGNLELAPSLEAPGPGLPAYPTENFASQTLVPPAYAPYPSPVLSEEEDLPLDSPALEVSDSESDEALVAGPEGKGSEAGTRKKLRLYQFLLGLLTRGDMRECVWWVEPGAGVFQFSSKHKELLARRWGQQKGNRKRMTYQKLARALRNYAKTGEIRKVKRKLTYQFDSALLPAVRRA
Chain of ELF4 (Q99607 whole entry): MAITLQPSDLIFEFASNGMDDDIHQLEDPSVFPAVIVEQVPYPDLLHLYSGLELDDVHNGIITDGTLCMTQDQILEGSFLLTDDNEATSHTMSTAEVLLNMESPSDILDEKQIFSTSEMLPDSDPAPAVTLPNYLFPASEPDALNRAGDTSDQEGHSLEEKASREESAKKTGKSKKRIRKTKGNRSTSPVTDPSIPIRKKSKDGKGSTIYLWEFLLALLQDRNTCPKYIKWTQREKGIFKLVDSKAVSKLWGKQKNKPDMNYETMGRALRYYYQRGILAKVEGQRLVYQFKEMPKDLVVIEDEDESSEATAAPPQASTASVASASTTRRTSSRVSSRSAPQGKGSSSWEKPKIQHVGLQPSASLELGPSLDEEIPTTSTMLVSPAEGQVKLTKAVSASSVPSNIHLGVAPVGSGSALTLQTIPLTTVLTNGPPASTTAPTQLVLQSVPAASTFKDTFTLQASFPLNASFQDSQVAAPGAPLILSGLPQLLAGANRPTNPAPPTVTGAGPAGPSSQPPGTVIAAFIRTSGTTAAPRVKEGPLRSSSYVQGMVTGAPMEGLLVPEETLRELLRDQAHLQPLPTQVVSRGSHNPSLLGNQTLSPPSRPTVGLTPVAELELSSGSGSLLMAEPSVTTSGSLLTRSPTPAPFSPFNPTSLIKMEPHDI
Chain of CRX (O43186 whole entry): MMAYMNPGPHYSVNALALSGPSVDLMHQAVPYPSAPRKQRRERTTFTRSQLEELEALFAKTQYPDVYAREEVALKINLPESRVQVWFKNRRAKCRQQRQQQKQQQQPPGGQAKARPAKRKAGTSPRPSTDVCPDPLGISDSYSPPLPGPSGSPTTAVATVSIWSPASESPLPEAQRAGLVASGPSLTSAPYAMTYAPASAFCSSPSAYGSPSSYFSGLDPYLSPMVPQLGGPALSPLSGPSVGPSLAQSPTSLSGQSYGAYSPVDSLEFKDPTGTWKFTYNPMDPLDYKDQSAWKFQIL

As for CCCCCA, the binding signal is 1.23 fold enrichment (6-mer frequency, TF over GST control) in assay [1]; 1.18 fold enrichment (6-mer frequency, TF over GST control) in [2]; 1.23 fold enrichment (6-mer frequency, TF over GST control) in assay [3]; 1.17 fold enrichment (6-mer frequency, TF over GST control) in assay [4]; 1.2 fold enrichment (6-mer frequency, TF over GST control) in assay [5]; 1.27 fold enrichment (6-mer frequency, TF over GST control) in [6]. Besides, the binding signal in assay [7] is 1.23 fold enrichment (6-mer frequency, TF over GST control); in assay [8] it was 1.27 fold enrichment (6-mer frequency, TF over GST control); in [9], 1.06 fold enrichment (6-mer frequency, TF over GST control); in assay [10], 1.21 fold enrichment (6-mer frequency, TF over GST control); in assay [11], 1.19 fold enrichment (6-mer frequency, TF over GST control); in assay [12], 1.06 fold enrichment (6-mer frequency, TF over GST control). The binding signal in assay [13] was 1.16 fold enrichment (6-mer frequency, TF over GST control); in [14], 1.2 fold enrichment (6-mer frequency, TF over GST control); in assay [15], 1.19 fold enrichment (6-mer frequency, TF over GST control); in [16] it was 1.4 fold enrichment (6-mer frequency, TF over GST control); in assay [17], 1.3 fold enrichment (6-mer frequency, TF over GST control); in assay [18] it was 1.02 fold enrichment (6-mer frequency, TF over GST control). For the same sequence, in assay [19], the binding signal was 1.18 fold enrichment (6-mer frequency, TF over GST control).
